Experimental findings from PubChem BioAssay (NCI) are described below.

Compounds without any hit were thinned out: in the full panel of roughly 83,000, 20% have a hit.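 In brief: 96-well plates, 48 h treatment, single concentration, percent growth endpoint.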 Unmarked numbers belong to inactive results. Calls of active or inactive are those of the source. The calls were made as follows: active = growth percent below 10; inactive = the rest.

In one test the test system is MDA-MB-435 melanoma. Briefly: NCI-60 one-dose screen, 48 h (100 = growth as untreated, 0 = no growth, -100 = all killed). Particulars: 10 µM unless noted.
Take `O=[N+]([O-])c1ccc(-c2cc(-c3ccc(Nc4nc(Nc5ccc(Cl)cc5)nc(Nc5ccc(Cl)cc5)n4)cc3)no2)cc1`: the growth was 103%.

Take `CCCCCS(=O)(=O)Nc1ccc(C(=O)O)cc1`: the growth was 106%.

As to `COc1ccc(-c2ccc3c(c2)sc2nc(-c4ccc(F)cc4)cn23)cc1`, the growth is 74.3%.

In the case of `NC(=N\N=C/c1ccccc1[N+](=O)[O-])/C(N)=N\N=C/c1ccccc1[N+](=O)[O-]`, the growth is 101%.

Take `O=C(COc1ccc(/C=C2\Oc3ccccc3C2=O)cc1)Nc1nc2c(s1)CCCC2`: the growth was 24.4%.

For the compound `O=[N+]([O-])c1ccc(OCCO)cc1`, the growth was 105%.

With `Cn1cc2c(c1)-c1nc(Nc3ccccc3)ncc1CC2`, the growth was 70.3%.

In the case of `CC1=C(SCCC(=O)OC(C[Se]C2=C(C)C(=O)c3ccccc3C2=O)C(=O)NCCCCCC(=O)OCc2ccccc2)C(=O)c2ccccc2C1=O` (centres undefined), the growth was 25.1%.

Regarding `CC/C=C\C/C=C\C[C@H](O)C/C=C1/C(=O)C=C[C@@H]1C/C=C\CCCC(=O)O`, the growth is 10.1%.

Regarding `COc1cccc(Nc2nccc(Nc3ccc4[nH]ncc4c3)n2)c1`, the growth is -78.4% (active).

For `COc1cccc(-c2nn(-c3ccccc3)cc2-c2ccnc(NCCNC(=O)c3ccccc3)c2)c1`, the growth was 65.4%.

In the case of `COc1ccccc1CNCCCN1C(=O)c2ccc3c4c(ccc(c24)C1=O)C(=O)N(CCCNCCCCN)C3=O`, the growth is 1.2% (active).

`COc1ccc2cc(-c3cc(OC)c(OC)c(OC)c3)c(=O)oc2c1`: the growth is 7.5% (active).

`NC(=S)Nc1cccc(O)c1`: the growth is 98.6%.

Regarding `CCCCn1c(=O)c2c(nc3n2CCCN3CCc2ccc(OCC(=O)NCCN(CC)CC)cc2)n(CCCC)c1=O`, the growth is 63.6%.

Consider `COc1cc2c(cc1-c1c(C)noc1C)ncc1nc(C3CCC(F)(F)CC3)n(C3CCC(OC(F)F)CC3)c12` (centres undefined), for which the growth was 55.2%.

As to `CCN1CCN(c2cc(C)nc(NCc3cc(Nc4ccnc5cc(Cl)ccc45)ccc3F)n2)CC1`, the growth is 50.7%.

With `CCCCc1ccc(Nc2ccc(Nc3ccc(CCCC)cc3S(=O)(=O)O)c3c2C(=O)c2ccccc2C3=O)c(S(=O)(=O)O)c1`, the growth is 84.6%.

As to `N#Cc1c(-c2cccc(Cl)c2)cc(-c2cccc(Cl)c2)[nH]c1=O`, the growth is 0.951% (active).

`Cc1cccc(Cc2cnc(NC(=O)/C=C/c3ccco3)s2)c1`: the growth was -30.7% (active).

On to `N#CC1=C(c2ccc(Br)cc2)NC(SCC(=O)c2ccc(Br)cc2)NC1=O` (centres undefined), for which the growth was 103%.

Regarding `C[C@H](NC(=O)[C@@H]1CSSC[C@@H](NC(=O)c2nc3ccccc3cc2O)C(=O)NCC(=O)N1C)c1ccccc1`, the growth is 23.9%.

For the compound `Cc1c2c(c(C)c3c1oc1cc(O)ccc13)C(=O)N(CCN1CCCCC1)C2=O`, the growth is 93.3%.

As for `CCCCCCCCCCCCCCCCCCOc1ccc(CC(=O)OCC[N+]2(C)CCCC2)cc1`, the growth was 100%.

For the compound `COc1cccc(-c2nn(-c3ccccc3)cc2-c2ccnc(NCCCNC(=O)c3ccc(F)cc3)c2)c1`, the growth is -16.7% (active).

Regarding `COC(=O)[C@H](CSC)N(C)C(=O)[C@@H]1CSSC[C@@H](NC(=O)c2nc3ccccc3cc2O)C(=O)NCC(=O)N1C`, the growth was 70%.

Consider `COc1cccc(/C=C/C(=O)c2c(C)nc3ccccc3c2/C=C/c2ccc(C)cc2)c1OC`, for which the growth is 55.5%.

As for `COc1ccc(S(=O)(=O)NCCNc2nccc(-c3c(-c4cccc(F)c4)nc4sccn34)n2)cc1`, the growth was 14.7%.

Regarding `COc1cccc(C(=O)NCCNc2cc(-c3cn(-c4ccccc4)nc3-c3cccc(OC)c3)ccn2)c1`, the growth was 64.3%.

Take `CCCCOc1nc2ccccc2cc1C1CNC(=O)c2ccccc2N1` (centres undefined): the growth was -63.8% (active).

Take `O=C(CCc1nnc(CN(c2ccccc2)c2ccccc2)o1)c1nc2ccccc2[nH]1`: the growth is 94.3%.

The test system of the next test is SW-620 colon. The test is described as above. The following applies: 10 µM unless noted.
Consider `O=C1N=c2cc3c(cc2=C/C1=C/c1sc(=S)n(CCc2ccc(O)cc2)c1O)OCCO3`, for which the growth was 5.91% (active).

`O=Cc1c[nH]c2ccc(-c3csc4ccccc34)cc12`: the growth was 15.6%.

Consider `O=C(Nc1ccccc1)Nc1cccc(Oc2nnc(Cl)c3ccccc23)c1`, for which the growth was 73.4%.

Take `NC(=O)c1ccc[n+]([C@@H]2O[C@H](COP(=O)([O-])OP(=O)(O)OC[C@H]3O[C@@H](n4cnc5c(N)ncnc54)[C@H](O)[C@@H]3O)[C@@H](O)[C@H]2O)c1`: the growth was 107%.

On to `O=C1CCc2c(sc3[nH]c(=S)n(-c4ccc(OC(F)(F)F)cc4)c(=O)c23)C1`, for which the growth is 19.9%.

Take `CC1(C)CC[C@]2(C(=O)N3CCOCC3)CC[C@]3(C)C(=CC[C@@H]4[C@@]5(C)CC[C@H](OC(=O)c6cccnc6)C(C)(C)[C@@H]5CC[C@]43C)[C@@H]2C1`: the growth was 45.4%.

For the compound `COC(=O)[C@]12CC[C@@H](C)[C@H](C)[C@@H]1C1=CC[C@@H]3[C@@]4(C)C(C=O)=C[C@@](C)(COC(=O)c5ccco5)C4=CC[C@@]3(C)[C@]1(C)CC2`, the growth is -7.67% (active).

As to `O=[N+]([O-])c1ccc(-c2cc(-c3ccc(Nc4nc(Nc5ccc(Cl)cc5)nc(Nc5ccc(Cl)cc5)n4)cc3)no2)cc1`, the growth is 96.6%.

As to `CCCCCS(=O)(=O)Nc1ccc(C(=O)O)cc1`, the growth is 106%.

On to `COc1ccc(-c2ccc3c(c2)sc2nc(-c4ccc(F)cc4)cn23)cc1`, for which the growth was 98.8%.

For `NC(=N\N=C/c1ccccc1[N+](=O)[O-])/C(N)=N\N=C/c1ccccc1[N+](=O)[O-]`, the growth is 105%.

On to `O=C(COc1ccc(/C=C2\Oc3ccccc3C2=O)cc1)Nc1nc2c(s1)CCCC2`, for which the growth is 65.5%.

Take `O=[N+]([O-])c1ccc(OCCO)cc1`: the growth is 101%.

As to `Cn1cc2c(c1)-c1nc(Nc3ccccc3)ncc1CC2`, the growth is 52.1%.

Take `CC1=C(SCCC(=O)OC(C[Se]C2=C(C)C(=O)c3ccccc3C2=O)C(=O)NCCCCCC(=O)OCc2ccccc2)C(=O)c2ccccc2C1=O` (centres undefined): the growth is 45.7%.

On to `CC/C=C\C/C=C\C[C@H](O)C/C=C1/C(=O)C=C[C@@H]1C/C=C\CCCC(=O)O`, for which the growth is 21.4%.

Consider `COc1cccc(Nc2nccc(Nc3ccc4[nH]ncc4c3)n2)c1`, for which the growth is -69.3% (active).

Regarding `COc1cccc(-c2nn(-c3ccccc3)cc2-c2ccnc(NCCNC(=O)c3ccccc3)c2)c1`, the growth is 77.2%.

Consider `COc1ccccc1CNCCCN1C(=O)c2ccc3c4c(ccc(c24)C1=O)C(=O)N(CCCNCCCCN)C3=O`, for which the growth is -0.0566% (active).

As for `COc1ccc2cc(-c3cc(OC)c(OC)c(OC)c3)c(=O)oc2c1`, the growth was 44.3%.

As to `NC(=S)Nc1cccc(O)c1`, the growth is 99.8%.

Turning to `CCCCn1c(=O)c2c(nc3n2CCCN3CCc2ccc(OCC(=O)NCCN(CC)CC)cc2)n(CCCC)c1=O`, the growth was 79.2%.

Take `COc1cc2c(cc1-c1c(C)noc1C)ncc1nc(C3CCC(F)(F)CC3)n(C3CCC(OC(F)F)CC3)c12` (centres undefined): the growth is 75.1%.

On to `CCN1CCN(c2cc(C)nc(NCc3cc(Nc4ccnc5cc(Cl)ccc45)ccc3F)n2)CC1`, for which the growth was 40.8%.

As for `CCCCc1ccc(Nc2ccc(Nc3ccc(CCCC)cc3S(=O)(=O)O)c3c2C(=O)c2ccccc2C3=O)c(S(=O)(=O)O)c1`, the growth was 98.6%.

For the compound `N#Cc1c(-c2cccc(Cl)c2)cc(-c2cccc(Cl)c2)[nH]c1=O`, the growth is 50.2%.

Regarding `Cc1cccc(Cc2cnc(NC(=O)/C=C/c3ccco3)s2)c1`, the growth was 24.9%.

Regarding `N#CC1=C(c2ccc(Br)cc2)NC(SCC(=O)c2ccc(Br)cc2)NC1=O` (centres undefined), the growth was 101%.

Take `C[C@H](NC(=O)[C@@H]1CSSC[C@@H](NC(=O)c2nc3ccccc3cc2O)C(=O)NCC(=O)N1C)c1ccccc1`: the growth is -35.4% (active).

As to `Cc1c2c(c(C)c3c1oc1cc(O)ccc13)C(=O)N(CCN1CCCCC1)C2=O`, the growth is 67.8%.

Take `CCCCCCCCCCCCCCCCCCOc1ccc(CC(=O)OCC[N+]2(C)CCCC2)cc1`: the growth was 95%.

Take `COc1cccc(-c2nn(-c3ccccc3)cc2-c2ccnc(NCCCNC(=O)c3ccc(F)cc3)c2)c1`: the growth was 33%.

As to `COC(=O)[C@H](CSC)N(C)C(=O)[C@@H]1CSSC[C@@H](NC(=O)c2nc3ccccc3cc2O)C(=O)NCC(=O)N1C`, the growth was 74.2%.

As to `COc1cccc(/C=C/C(=O)c2c(C)nc3ccccc3c2/C=C/c2ccc(C)cc2)c1OC`, the growth was 31%.

On to `COc1ccc(S(=O)(=O)NCCNc2nccc(-c3c(-c4cccc(F)c4)nc4sccn34)n2)cc1`, for which the growth is 52.6%.

In the case of `COc1cccc(C(=O)NCCNc2cc(-c3cn(-c4ccccc4)nc3-c3cccc(OC)c3)ccn2)c1`, the growth is 71.1%.

Turning to `CCCCOc1nc2ccccc2cc1C1CNC(=O)c2ccccc2N1` (centres undefined), the growth was 20.9%.

With `O=C(CCc1nnc(CN(c2ccccc2)c2ccccc2)o1)c1nc2ccccc2[nH]1`, the growth is 103%.
